Measurements published in the supplement of paper PMC11732987, “Enantioselective OTUD7B fragment discovery through chemoproteomics screening and high-throughput optimisation” (Communications Chemistry, 2025).

What was measured:
Test in all cases: log2 ratio of Biotin-Ahx-Ub-VS probe labelling (fragment/DMSO); higher = less target engagement (more negative = stronger competition), active = hit call of the paper (q ≤ 0.05, log2 ratio ≤ -1)
Settings in all cases: compound concentration: 200 uM; treatment time: 3 h
USP34 = USP34 (UniProt Q70CQ2)
Sequence of USP34 (Q70CQ2 whole entry, the tested form may be a part): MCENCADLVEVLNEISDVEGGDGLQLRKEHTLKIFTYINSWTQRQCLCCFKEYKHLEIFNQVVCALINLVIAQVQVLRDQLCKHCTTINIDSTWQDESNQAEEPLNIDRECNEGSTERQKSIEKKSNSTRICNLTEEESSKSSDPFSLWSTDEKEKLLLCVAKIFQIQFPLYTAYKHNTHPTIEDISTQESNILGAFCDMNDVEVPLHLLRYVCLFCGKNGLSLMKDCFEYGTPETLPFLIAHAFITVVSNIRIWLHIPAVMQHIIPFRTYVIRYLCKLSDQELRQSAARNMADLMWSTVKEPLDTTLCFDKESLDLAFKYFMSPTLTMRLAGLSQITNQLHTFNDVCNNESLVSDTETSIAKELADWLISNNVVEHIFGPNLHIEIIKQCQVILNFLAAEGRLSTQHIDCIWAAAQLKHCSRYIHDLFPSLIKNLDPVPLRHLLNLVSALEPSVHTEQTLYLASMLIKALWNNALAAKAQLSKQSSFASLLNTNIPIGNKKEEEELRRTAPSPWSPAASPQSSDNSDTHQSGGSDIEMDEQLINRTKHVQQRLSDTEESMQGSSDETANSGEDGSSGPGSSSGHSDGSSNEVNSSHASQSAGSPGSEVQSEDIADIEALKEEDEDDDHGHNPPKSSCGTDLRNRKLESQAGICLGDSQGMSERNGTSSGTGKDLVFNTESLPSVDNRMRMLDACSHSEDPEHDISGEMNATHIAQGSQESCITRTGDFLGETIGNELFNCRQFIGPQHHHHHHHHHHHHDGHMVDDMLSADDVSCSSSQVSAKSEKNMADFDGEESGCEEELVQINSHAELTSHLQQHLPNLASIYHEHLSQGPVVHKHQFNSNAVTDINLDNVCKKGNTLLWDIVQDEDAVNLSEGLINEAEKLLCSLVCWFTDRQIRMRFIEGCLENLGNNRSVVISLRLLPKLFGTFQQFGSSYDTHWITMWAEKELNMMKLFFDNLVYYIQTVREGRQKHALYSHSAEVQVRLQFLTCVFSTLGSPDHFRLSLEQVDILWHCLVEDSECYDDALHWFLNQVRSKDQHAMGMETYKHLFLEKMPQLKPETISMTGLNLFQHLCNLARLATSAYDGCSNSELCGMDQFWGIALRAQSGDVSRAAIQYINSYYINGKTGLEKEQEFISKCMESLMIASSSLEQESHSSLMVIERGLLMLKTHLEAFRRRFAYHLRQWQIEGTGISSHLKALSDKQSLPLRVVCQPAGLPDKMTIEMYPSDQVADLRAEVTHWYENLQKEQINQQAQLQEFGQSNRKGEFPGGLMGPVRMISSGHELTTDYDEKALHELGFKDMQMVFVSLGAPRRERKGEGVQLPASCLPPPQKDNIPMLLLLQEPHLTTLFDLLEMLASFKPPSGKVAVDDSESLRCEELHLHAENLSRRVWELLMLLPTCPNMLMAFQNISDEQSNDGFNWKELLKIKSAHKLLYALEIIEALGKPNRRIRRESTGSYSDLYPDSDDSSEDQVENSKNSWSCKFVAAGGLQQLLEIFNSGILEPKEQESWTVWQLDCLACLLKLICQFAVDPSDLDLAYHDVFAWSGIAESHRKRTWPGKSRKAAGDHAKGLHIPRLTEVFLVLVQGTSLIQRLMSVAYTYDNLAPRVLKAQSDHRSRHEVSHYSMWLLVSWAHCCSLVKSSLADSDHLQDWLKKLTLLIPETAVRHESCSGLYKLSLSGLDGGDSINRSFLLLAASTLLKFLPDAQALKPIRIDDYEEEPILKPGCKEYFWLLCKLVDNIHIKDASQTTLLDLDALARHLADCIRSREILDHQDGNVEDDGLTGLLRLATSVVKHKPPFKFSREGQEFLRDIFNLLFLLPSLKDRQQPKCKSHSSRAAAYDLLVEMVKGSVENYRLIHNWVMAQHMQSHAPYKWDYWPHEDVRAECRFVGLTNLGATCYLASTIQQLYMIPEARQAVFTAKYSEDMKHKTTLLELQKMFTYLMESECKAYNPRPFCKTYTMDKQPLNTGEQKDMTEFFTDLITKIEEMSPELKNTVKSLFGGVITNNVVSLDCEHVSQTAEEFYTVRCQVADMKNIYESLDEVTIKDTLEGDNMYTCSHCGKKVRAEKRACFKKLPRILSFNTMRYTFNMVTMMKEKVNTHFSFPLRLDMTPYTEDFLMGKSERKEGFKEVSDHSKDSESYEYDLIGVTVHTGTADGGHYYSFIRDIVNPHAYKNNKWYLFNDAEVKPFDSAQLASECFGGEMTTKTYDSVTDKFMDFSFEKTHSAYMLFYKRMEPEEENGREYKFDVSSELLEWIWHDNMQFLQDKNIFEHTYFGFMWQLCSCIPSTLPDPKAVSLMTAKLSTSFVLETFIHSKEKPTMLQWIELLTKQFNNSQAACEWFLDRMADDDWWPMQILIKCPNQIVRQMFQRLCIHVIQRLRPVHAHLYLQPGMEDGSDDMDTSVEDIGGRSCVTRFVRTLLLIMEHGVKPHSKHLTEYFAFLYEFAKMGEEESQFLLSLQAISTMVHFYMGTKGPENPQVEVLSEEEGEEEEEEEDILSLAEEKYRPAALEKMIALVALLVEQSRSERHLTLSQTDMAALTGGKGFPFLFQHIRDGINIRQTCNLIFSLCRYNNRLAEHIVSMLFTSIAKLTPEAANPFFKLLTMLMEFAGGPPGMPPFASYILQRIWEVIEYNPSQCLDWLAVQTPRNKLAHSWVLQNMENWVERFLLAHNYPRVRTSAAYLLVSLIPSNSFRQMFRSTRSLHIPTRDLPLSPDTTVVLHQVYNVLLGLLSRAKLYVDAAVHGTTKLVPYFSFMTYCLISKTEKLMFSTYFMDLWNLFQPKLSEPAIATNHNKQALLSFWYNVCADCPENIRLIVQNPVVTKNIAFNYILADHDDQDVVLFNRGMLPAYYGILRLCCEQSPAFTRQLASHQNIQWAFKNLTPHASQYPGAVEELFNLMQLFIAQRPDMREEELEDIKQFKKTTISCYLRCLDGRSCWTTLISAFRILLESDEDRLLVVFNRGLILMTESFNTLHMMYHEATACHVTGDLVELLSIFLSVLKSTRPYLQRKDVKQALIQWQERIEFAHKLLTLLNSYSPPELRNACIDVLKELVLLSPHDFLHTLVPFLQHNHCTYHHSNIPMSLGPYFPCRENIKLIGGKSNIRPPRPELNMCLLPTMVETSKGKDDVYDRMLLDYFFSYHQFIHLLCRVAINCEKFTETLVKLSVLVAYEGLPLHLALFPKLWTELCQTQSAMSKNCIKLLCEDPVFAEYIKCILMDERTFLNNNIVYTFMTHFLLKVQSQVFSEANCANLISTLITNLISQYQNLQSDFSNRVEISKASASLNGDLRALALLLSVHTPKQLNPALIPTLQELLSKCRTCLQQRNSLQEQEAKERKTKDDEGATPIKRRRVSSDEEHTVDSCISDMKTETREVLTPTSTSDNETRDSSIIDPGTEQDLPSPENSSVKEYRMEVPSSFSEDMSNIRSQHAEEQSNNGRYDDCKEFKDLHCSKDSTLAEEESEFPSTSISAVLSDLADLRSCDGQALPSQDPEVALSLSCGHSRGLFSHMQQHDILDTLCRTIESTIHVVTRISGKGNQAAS
Outline: (§1)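 Global-median-normalised Spectronaut label-free quantities were compared by unpaired t-test, and values are average log2 ratios of fragment over vehicle. Only proteins with ≥2 unique peptides were used. HEK293T lysate (495 µg per sample) was treated in triplicate with fragment at 200 µM or vehicle for 3 h and then with Biotin-Ahx-Ub-VS at 0.5 µM final for 1 h. Labelled DUBs were then NeutrAvidin-enriched, digested with LysC and trypsin, and run by diaPASEF LC-MS/MS.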

USP36 = target: T1, USP36 (UniProt Q9P275)
T1 sequence (whole entry): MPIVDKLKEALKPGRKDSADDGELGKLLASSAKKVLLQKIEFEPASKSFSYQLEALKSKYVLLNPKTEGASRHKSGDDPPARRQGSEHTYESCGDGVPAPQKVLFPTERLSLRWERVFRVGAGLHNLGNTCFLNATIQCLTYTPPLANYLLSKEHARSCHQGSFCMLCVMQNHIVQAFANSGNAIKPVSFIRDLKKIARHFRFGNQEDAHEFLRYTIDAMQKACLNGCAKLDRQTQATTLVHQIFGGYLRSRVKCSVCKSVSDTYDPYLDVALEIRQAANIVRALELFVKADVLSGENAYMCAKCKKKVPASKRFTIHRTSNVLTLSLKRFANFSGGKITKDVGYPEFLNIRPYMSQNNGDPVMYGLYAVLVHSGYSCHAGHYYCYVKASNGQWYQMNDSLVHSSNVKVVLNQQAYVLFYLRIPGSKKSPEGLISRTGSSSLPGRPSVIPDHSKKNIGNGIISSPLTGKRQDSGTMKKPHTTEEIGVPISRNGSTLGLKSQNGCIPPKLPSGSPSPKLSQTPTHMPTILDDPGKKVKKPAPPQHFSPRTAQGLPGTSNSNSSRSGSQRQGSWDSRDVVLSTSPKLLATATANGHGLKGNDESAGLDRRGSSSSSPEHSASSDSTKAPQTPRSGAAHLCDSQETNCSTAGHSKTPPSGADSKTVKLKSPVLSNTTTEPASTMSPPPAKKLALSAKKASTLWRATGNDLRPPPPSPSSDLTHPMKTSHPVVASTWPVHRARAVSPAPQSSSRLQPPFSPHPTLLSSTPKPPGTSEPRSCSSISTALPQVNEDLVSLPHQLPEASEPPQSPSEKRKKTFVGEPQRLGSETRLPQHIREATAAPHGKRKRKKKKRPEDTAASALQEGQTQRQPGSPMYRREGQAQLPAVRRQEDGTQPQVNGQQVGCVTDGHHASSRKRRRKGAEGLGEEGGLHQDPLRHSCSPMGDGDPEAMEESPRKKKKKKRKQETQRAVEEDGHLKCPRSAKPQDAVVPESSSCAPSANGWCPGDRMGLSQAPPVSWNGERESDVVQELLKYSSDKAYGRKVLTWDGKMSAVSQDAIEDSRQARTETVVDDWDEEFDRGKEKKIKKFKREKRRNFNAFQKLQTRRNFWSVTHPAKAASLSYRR
Outline: as §1

USP38 = target: T2, USP38 (UniProt Q8NB14)
T2 sequence (whole entry): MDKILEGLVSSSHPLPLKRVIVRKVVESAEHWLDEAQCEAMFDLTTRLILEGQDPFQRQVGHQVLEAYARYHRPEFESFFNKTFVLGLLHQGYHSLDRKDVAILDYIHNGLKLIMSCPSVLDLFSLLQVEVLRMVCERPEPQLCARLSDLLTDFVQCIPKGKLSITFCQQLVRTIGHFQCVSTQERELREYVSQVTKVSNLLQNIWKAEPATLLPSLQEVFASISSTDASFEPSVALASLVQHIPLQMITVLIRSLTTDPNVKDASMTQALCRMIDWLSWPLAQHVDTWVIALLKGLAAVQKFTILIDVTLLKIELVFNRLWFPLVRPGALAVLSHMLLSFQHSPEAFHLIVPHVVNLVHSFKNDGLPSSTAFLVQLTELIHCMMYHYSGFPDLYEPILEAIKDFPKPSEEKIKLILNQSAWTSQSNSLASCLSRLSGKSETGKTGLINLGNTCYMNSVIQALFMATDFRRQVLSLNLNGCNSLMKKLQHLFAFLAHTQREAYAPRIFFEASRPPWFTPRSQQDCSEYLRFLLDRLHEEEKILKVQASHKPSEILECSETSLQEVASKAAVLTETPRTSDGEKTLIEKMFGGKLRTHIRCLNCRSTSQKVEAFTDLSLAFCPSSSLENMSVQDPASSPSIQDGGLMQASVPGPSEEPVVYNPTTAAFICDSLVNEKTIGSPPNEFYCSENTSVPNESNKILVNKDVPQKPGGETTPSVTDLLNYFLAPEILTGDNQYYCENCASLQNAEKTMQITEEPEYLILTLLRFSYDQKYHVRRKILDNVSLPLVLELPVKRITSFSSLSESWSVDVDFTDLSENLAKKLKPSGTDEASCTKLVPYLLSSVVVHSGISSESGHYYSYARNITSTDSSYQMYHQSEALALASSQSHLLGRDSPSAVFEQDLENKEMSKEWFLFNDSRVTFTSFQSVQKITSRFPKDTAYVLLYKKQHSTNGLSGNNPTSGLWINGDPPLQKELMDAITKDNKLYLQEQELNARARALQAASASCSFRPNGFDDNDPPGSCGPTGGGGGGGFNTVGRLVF
Outline: as §1

USP39 = target: T3, USP39 (UniProt Q53GS9)
T3 sequence (whole entry): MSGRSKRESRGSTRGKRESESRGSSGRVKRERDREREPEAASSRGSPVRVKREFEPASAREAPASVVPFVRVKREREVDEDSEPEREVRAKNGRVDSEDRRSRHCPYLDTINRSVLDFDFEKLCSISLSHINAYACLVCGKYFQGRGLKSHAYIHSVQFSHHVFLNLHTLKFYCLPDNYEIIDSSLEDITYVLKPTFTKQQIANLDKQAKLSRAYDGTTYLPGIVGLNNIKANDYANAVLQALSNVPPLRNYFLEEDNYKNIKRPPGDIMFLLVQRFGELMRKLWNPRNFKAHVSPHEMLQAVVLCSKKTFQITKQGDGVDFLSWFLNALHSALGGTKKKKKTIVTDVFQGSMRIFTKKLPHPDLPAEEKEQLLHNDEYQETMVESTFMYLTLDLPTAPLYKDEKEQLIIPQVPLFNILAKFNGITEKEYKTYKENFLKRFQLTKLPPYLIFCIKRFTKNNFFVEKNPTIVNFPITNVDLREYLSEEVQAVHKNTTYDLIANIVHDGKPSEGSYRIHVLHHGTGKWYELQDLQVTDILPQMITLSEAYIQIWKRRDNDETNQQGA
Outline: as §1

USP4 = target: T4, USP4 (UniProt Q13107)
T4 sequence (whole entry): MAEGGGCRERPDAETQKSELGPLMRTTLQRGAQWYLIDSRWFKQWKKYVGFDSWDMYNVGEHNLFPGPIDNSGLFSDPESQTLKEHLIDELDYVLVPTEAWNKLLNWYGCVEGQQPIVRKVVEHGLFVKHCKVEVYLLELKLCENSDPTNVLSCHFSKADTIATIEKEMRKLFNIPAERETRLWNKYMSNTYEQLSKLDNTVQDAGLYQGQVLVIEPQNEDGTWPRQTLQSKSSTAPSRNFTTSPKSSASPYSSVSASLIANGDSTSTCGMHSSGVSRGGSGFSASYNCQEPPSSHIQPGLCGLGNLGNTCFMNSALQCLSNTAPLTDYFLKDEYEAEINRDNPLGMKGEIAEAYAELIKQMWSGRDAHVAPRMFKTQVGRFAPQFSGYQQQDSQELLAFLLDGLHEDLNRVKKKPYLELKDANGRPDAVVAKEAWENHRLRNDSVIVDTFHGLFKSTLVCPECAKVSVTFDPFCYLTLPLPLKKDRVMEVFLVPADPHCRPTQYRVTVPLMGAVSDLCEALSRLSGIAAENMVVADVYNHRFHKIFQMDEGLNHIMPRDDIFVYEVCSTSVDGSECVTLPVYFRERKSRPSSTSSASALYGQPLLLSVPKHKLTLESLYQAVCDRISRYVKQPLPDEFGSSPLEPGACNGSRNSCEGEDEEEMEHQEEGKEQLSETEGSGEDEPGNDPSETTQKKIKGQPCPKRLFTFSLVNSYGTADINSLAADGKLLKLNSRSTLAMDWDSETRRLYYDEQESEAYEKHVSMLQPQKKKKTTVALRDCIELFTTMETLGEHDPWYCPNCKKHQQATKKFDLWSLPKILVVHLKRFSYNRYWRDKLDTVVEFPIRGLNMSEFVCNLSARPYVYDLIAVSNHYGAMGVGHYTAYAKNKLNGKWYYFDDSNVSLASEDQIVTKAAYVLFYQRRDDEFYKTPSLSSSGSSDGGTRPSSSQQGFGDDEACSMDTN
Outline: as §1

Measured: log2 ratio of Biotin-Ahx-Ub-VS probe labelling

O=C(CCl)NCc1ccc(N2CCOCC2)c(F)c1
inactive: USP34 -0.0627 | USP36 -0.165 | USP38 0.104 | USP39 0.0411 | USP4 0.263
